High-throughput results (PubChem BioAssay)
KDM4E inh: qHTS Assay for Inhibitors of Human Jumonji Domain Containing 2E (JMJD2E) | JMJD2E catalytic domain, FDH-coupled NADH fluorescence (FDH is formaldehyde dehydrogenase) | Potency, µM (top dose mostly 57.1 µM), without a hit: top-dose activity change, negative = inhibition, hits mostly inhibitors | hit rate 1.6% among 230,000 | AID 2147, 2009; active = well fitted inhibition curve with a large enough effect, not every such curve was filed as active; inconclusive = small, poorly fitted or top-dose-only effect, or another doubt; inactive = no such curve, though single readings can be large or run the other way;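 note: potency is the fitted concentration of half-maximal effect; 0% = wells with enzyme and -100% = buffer wells without enzyme; nearly all actives have a fitted effect of over 50% in size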
Target sequence (B2RXH2 1-337 limits assumed): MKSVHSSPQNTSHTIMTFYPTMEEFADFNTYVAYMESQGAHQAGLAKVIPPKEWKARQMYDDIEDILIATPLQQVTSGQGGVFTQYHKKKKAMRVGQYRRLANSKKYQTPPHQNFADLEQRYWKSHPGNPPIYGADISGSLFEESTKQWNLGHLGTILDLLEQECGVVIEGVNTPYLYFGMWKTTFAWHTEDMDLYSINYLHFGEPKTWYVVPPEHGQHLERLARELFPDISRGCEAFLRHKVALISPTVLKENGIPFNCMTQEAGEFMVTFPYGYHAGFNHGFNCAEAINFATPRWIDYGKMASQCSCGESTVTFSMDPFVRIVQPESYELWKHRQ
Tau FP inhib: qHTS for Inhibitors of Tau Fibril Formation, Fluorescence Polarization | Microtubule-associated protein tau (Homo sapiens), P10636 | K18 P301L tau heparin fibrillization, Alexa594 FP, 6 h | Potency, µM (doses to about 57.7 µM), inactives show top-dose activity, negative = inhibition, most hits filed as inhibitors | hit rate 0.39% among 280,000; note: potency is the fitted concentration of half-maximal effect; nearly all actives have a fitted effect of over 55% in size
Target sequence (P10636 561-689 P618L limits assumed): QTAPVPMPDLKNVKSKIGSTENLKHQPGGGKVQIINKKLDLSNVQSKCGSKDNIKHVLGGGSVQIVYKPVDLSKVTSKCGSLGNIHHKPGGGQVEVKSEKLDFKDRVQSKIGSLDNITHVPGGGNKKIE
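Read-out: fluorescence polarization of Alexa 594-labeled tau (0.24 uM), 555 nm excitation, 632 nm emission. Mixtures held 15 uM unlabeled K18 P301L, compound and 20 uM heparin, pH 7 acetate buffer, incubated 6 hr at 37 C.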
PNC inhibitor: High Content Assay for Compounds that inhibit the Assembly of the Perinucleolar Compartment | PC3M PTB-GFP, PNC prevalence imaging, 16 h; stronger effect = lower value | activity change (PNC), negative = inhibition, % at 10 µM | hit rate 3.1% among 140,000;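 active = readout at or below -70, meaning at least 70% loss of cells showing the perinucleolar compartment, a nuclear body marking cancer cells; inconclusive = readout between -30 and a set limit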;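 note: plate controls were DMSO wells for no effect and camptothecin positive control wells for full effect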
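Compounds are pinned in duplicate onto adhered PC3M cells stably expressing GFP-tagged PTB and incubated 16 h at 37 C. Cells are then fixed, nuclei stained with Hoechst, and PNC-positive cells counted.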
NPSR antagonist: qHTS Assay for Antagonists of the Neuropeptide S Receptor: cAMP Signal Transduction; Q6W5P4; AID 1461, 2008; CHO-NPSR cells, cAMP TR-FRET, antagonist mode; Potency, µM (doses to about 38.3 µM), for inactives: at the top dose activity change, negative = inhibition, usual class: inhibitors; hit rate 1% among 220,000; note: potency is the fitted concentration of half-maximal effect; nearly all actives have a fitted effect of over 50% in size
Tau ThT inhib: qHTS for Inhibitors of Tau Fibril Formation, Thioflavin T Binding. hit rate 2.1% among 270,000. Microtubule-associated protein tau (Homo sapiens), P10636. AID 1460, 2008. Potency, µM (series often up to 57.4 µM), for the others: at the highest dose activity, negative = inhibition, hits mostly inhibitors. recombinant tau K18 P301L, heparin-induced fibrillization, ThT fluorescence; note: potency is the fitted concentration of half-maximal effect; nearly all actives have a fitted effect of over 55% in size
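Tau K18 P301L fragment (15 uM unlabeled plus 0.24 uM Alexa 594-labeled) in 100 mM sodium acetate pH 7 with compound, fibrillization induced by 20 uM heparin for 6 hr at 37 C. Thioflavin T (30 uM) added, fluorescence read after 1 hr (ex 450, em 510 nm).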
Tau fluor counter: Counterscreen qHTS for Inhibitors of Tau Fibril Formation, Fluorescence Polarization; tau K18 P301L (four-repeat tau fragment) Alexa594 fluorescence, heparin fibrillization; Potency, µM (titrated, usually from 57.7 µM), inactives show at the highest dose activity change, negative = decrease; hit rate 0.93% among 280,000; note: potency is the fitted concentration of half-maximal effect; nearly all actives have a fitted effect of over 55% in size
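Human K18 P301L tau (15 uM unlabeled plus 0.24 uM Alexa 594-labeled, final) in 100 mM sodium acetate pH 7 was mixed with compound and 20 uM heparin and incubated 6 hr at 37 C.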
* = called active by the depositor; u = inconclusive; x = no result shown; [ ] = remark or other dose. Hits are enriched below; roughly 5.1% of the tested compounds scored in any of these assays. Unless noted, calls come from the whole dose curve; as a rule, active = well fitted curve in the direction sought with a large enough effect; inconclusive = small, poorly fitted or top-dose-only effect, or another doubt; inactive = no such curve, though single readings can be large; an effect the other way counts as inactive or inconclusive. Unless noted, % is set by controls: 0 for no effect and ±100 for the full control effect.

SMILES | KDM4E inh | Tau FP inhib | PNC inhibitor | NPSR antagonist | Tau ThT inhib | Tau fluor counter
O=C(OC1CCc2ccccc2C1=O)c1ccccc1O (stereo not given) | u | u | u | -28%[46.1 µM] | 25µM* | u
Cc1ccc(-c2nc(SCC(=O)Nc3cc(S(=O)(=O)N4CCCCC4)ccc3Cl)n[nH]2)cc1 | 3% | 22µM* | -23 | -29% | 1% | u
CCc1cc2c(cc3c(=O)n(CCCC(=O)NCc4cccc(Cl)c4)ncn32)s1 | x | -11% | x | x | -7% | -3%
Cc1ccccc1NCC(=O)N/N=C/c1c[nH]c2ccccc12 | 0% | u | x | -26% | u | 16µM*[quencher]
Cc1ccc(SCCNC(=O)CN(c2ccccc2)S(=O)(=O)N(C)C)cc1 | x | -1% | x | x | -7% | -25%
C=CC(C)(C)c1[nH]c2ccccc2c1C1=C(O)C(=O)C(c2c[nH]c3c(CC=C(C)C)cccc23)=C(O)C1=O | 25µM* | u | x | x | 14µM* | 16µM*[quencher]
C/C(Cn1nnc([N+](=O)[O-])n1)=N\NC(=O)c1ccc(C)cc1 | -10% | 5% | -109* | 22% | -4% | 2%
Cc1ccccc1C1C2=C(Nc3[nH]n(-c4ccccc4)c(=O)c31)c1ccccc1C2=O (stereo not given) | -11% | -4% | -7 | -44% | 14µM* | u
OCCNc1nc(Nc2ccc(Br)cc2)nc2ccccc12 | u | u | x | -27% | -5% | u
O=C(O)c1ccc(N/N=C/c2ccnc3ccccc23)cc1 | -6% | 6% | x | -37% | 5µM* | u
COc1ccc(-c2nc3cc(C(C)C)ccc3o2)cc1NC(=O)c1ccccc1[N+](=O)[O-] | x | -3% | x | x | u | u
O=c1cc(-c2ccccc2Cl)oc2ccc([N+](=O)[O-])c(O)c12 | u | -3%[81.3 µM] | 43 | -23% | 11µM* | -18%[81.3 µM]
Cc1sc(NC(=S)NC(=O)CCc2ccccc2)c(C(N)=O)c1C | -4% | 1% | -121* | -48% | -8% | 11%
CC1CCN(C(c2ccc(F)cc2)c2sc3nc(-c4ccco4)nn3c2O)CC1 (stereo not given) | x | -4% | x | x | -2% | -8%
Cc1ccc(S(=O)(=O)Nc2ccccc2C(=O)OC(C)C(=O)Nc2ccc3ccccc3c2)cc1[N+](=O)[O-] (stereo not given) | -7% | -3% | u | -1% | 9% | 7%
CCCOC(=O)c1ccc(Oc2cn[nH]c2-c2ccc(OC)cc2O)cc1 | -2% | u | 14 | u | u | 11µM*[quencher]
Cc1ccc(Cc2nc3ccccc3nc2SCC(=O)NCc2ccc(F)cc2)cc1 | x | -9% | x | x | 2% | -6%
Cc1[nH]n(-c2ccccc2)c(=O)c1/C=N/n1c(C)nc2ccccc2c1=O | -22% | -5% | 128 | -16%[46.1 µM] | -8% | -7%
CCN(CC)S(=O)(=O)c1cc(C)ccc1NC(=S)Nc1cccnc1 | u | 32µM* | x | -1% | 8% | u
O=C(Nc1ccc(F)c(Cl)c1)N1CC=C(c2c[nH]c3ccccc23)CC1 | x | u | x | x | 6.3µM* | 7.9µM*[quencher]
CCc1nnc(NC(=O)CSc2nnc(-c3ccncc3)n2C)s1 | 6% | 2% | -100* | -2%[46.1 µM] | 2% | 3%
O=c1cccccc1NN=C1CCCCC1 | -23% | -7% | x | -11% | x | -15%
O=[N+]([O-])c1ccccc1-c1ccc(/C=N/n2cnnc2)o1 | 6% | 3% | 47 | -11%[46.1 µM] | u | -6%
CSc1nc(-c2ccco2)cc(-c2ccccc2)c1C#N | u | -13% | -27 | -4%[46.1 µM] | -6% | -22%
COC(=O)C1=C(C)NC(C)=C(C(=O)OCCSc2ccccc2)C1C (stereo not given) | x | 8% | x | x | -15% | u
COc1ccc(NC(=S)Nc2cccc3cnccc23)cc1 | -24% | u | -10 | 12% | u | -21%
Cc1cc2nn(-c3ccccc3)nc2cc1NC(=O)Cc1ccc(Cl)cc1 | x | -7% | x | x | -14% | -12%
CCc1cccc2c(-c3ccccc3)nc(SCC(=O)Nc3ccc(OC)cc3)nc12 | x | -15% | x | x | -6% | -14%
